In all, about 310,000 compounds went through this assay and about 14,000 (4.5%) showed an effect of 50% or more. Effects have a minus sign here. For the sample, strong results were picked, then their nearest neighbours and some compounds at random.
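Note: peak tail current of the secondary pulse compared with the same well before compound.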

In the assay the target is human ether-à-go-go-related gene (hERG) potassium channel (human, UniProt Q12809). Description: primary screen, population patch clamp on CHO cells stably expressing hERG; higher = less effect of the substance.
Sequence of human ether-à-go-go-related gene (hERG) potassium channel (Q12809 whole entry, looked up): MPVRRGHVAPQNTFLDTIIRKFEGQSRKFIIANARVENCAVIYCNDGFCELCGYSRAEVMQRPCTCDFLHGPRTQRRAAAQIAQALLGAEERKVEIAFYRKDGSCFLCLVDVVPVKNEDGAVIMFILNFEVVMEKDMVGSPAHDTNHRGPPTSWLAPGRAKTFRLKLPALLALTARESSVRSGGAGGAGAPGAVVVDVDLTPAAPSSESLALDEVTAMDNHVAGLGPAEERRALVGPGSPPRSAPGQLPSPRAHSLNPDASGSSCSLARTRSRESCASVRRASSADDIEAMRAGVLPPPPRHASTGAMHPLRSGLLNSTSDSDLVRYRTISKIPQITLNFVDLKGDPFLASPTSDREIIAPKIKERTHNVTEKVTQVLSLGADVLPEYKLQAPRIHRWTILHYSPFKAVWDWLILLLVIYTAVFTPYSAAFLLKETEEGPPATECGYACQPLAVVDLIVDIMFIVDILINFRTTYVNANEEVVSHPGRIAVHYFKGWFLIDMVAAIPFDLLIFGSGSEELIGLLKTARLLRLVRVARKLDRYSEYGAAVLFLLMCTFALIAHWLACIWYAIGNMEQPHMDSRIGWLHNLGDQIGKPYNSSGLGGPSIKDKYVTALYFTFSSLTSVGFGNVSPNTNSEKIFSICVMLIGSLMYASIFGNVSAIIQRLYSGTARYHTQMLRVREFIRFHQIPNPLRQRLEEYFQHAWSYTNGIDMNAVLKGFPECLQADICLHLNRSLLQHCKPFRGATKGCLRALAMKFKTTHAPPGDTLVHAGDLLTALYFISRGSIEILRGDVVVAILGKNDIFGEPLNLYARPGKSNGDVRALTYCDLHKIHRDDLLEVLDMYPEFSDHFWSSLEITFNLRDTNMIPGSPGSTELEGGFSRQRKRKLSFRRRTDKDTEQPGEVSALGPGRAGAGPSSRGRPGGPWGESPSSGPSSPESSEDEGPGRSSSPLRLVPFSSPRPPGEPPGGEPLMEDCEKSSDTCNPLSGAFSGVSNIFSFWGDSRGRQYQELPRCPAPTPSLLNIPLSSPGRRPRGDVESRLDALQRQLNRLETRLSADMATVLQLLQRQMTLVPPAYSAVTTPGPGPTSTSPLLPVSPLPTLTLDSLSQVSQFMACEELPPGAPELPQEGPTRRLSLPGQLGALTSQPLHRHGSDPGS
For `Cc1ccc(NC(=S)N(Cc2ccccc2)C(C)C)cc1`, the “hERG current change (%, negative = inhibition) at 10uM” value was 12%.
For `COc1cccc2c1Oc1ncccc1N(C(=O)CCC(=O)NCc1ccc(C)cc1)C2` the value was -34.4%; for `Cc1cc(OCC(=O)NCc2ccncc2)c2c(C)cc(=O)oc2c1`, -30.1%; for `COC(=O)CSc1nnc(COc2ccc3ccccc3c2)o1`, 19%.
For `CCN(CC)C(=O)C1CCCN(C/C(C)=C/c2ccccc2)C1` (stereo not drawn) the value was -30.7%; for `O=C(CN1C(=O)C2C3c4ccccc4C(c4ccccc43)C2C1=O)Nc1cccc(C(=O)O)c1` (stereo not drawn), -10.3%; for `O=C(NCc1cccnc1)c1ccc(NC(=O)c2ccc([N+](=O)[O-])cc2)cc1`, 9.09%.
For `CCCOc1ccc(/C=N\NC(=O)CCc2n[nH]c(=O)[nH]c2=O)cc1OC` the value was 2.51%.
`Cc1onc(-c2ccccc2Cl)c1C(=O)Nc1ccc2c(c1)OCO2`: the “hERG current change (%, negative = inhibition) at 10uM” value came to 10.3%.
In the case of `COc1ccccc1/C=C(/NC(=O)c1ccccc1)C(=O)NCCCn1ccnc1`, the “hERG current change (%, negative = inhibition) at 10uM” value is 2.6%.
With `CCn1c(CCNC(=O)c2ccc(OC)cc2)nnc1SCC(=O)Nc1ccccc1F` the figure was -22.7%; with `COc1cccc(NC(=O)c2ccc(-c3ccc([N+](=O)[O-])cc3)o2)c1`, -36.2%; with `CC(C)CC(c1nnnn1Cc1ccccc1)N1CCN(C(=O)c2ccco2)CC1` (stereo not drawn), -63.4%.
With `CCN(C(=O)COC(=O)CSc1ccc(C(N)=O)cc1[N+](=O)[O-])C1CCCCC1` the figure was 5.86%; with `COc1cc(C(=O)OCC(=O)Nc2cccc(S(=O)(=O)N3CCOCC3)c2)ccc1OCC(C)C`, 18.3%.
For the molecule `COc1ccccc1C(=O)NC(=O)CSc1nc2nc(C)cc(C)n2n1`, the “hERG current change (%, negative = inhibition) at 10uM” value was determined as 0.704%.
For the molecule `Cc1c(C(=O)/C=C/N(C)C)nnn1-c1ccc(F)c(Cl)c1`, the “hERG current change (%, negative = inhibition) at 10uM” value was 2.73%.
With `O=C(NC1CCN(Cc2ccccc2)CC1)C1CCCN(c2nnc(-n3cccc3)s2)C1` (stereo not drawn), the “hERG current change (%, negative = inhibition) at 10uM” value is -69.8%.
Consider `O=C(NCC1CCN(Cc2ccccc2F)CC1)Nc1ccccc1F`, for which the “hERG current change (%, negative = inhibition) at 10uM” value was determined as -22.5%.
On to `Cc1ccc(P(=O)(OCCN2CCOCC2)C(C)(C)C)o1` (stereo not drawn), for which the “hERG current change (%, negative = inhibition) at 10uM” value was found to be -4.4%.
With `Cc1nn(Cc2ccc(Cl)cc2)c(C)c1NC(=O)c1cc(-c2ccc3c(c2)OCO3)on1`, the “hERG current change (%, negative = inhibition) at 10uM” value is -3.11%.
On to `CN(C(=O)C(Cl)Cl)C1CC2C=CC1C2` (stereo not drawn), for which the “hERG current change (%, negative = inhibition) at 10uM” value is given as 5.29%.
As to `Cc1cc(N2CCCC2)nc2ccccc12`, the “hERG current change (%, negative = inhibition) at 10uM” value is recorded as -41.2%.
For `Brc1cc2c(cc1Br)OCCOCCOCCOCCO2`, the “hERG current change (%, negative = inhibition) at 10uM” value was -76.5%.
Turning to `COc1ccc(/C=C2\C(=O)c3ccccc3OC2c2ccccc2)cc1` (stereo not drawn), the “hERG current change (%, negative = inhibition) at 10uM” value is recorded as 7.66%.
With `COc1ccc(NC(=O)C(=O)NCC(c2ccco2)N2CCc3ccccc3C2)cc1` (stereo not drawn) the figure was -23.5%; with `Cc1oc(-c2ccccc2)nc1CN1C(=O)C(C)N=C(c2ccccc2F)c2cc(Cl)ccc21` (stereo not drawn), -5.78%; with `Cc1cccn2c(CN(C)CC3CCCCO3)c(C(=O)N3CCCCC3)nc12` (stereo not drawn), 20.9%.
For `COCCNCC(=O)Nc1ccc(OC(F)(F)F)cc1.Cl` the value was -33.9%; for `CCC(=O)c1ccc(N2CCN(C(=O)c3ccccc3)CC2)c(F)c1`, -70.1%; for `CN1CCCC(CC2c3ccccc3Sc3ccccc32)C1.Cl.O` (stereo not drawn), -52.9%.
`CCCCNC(=O)c1ccc(N2CCC3(CC2)OCCO3)c([N+](=O)[O-])c1`: the “hERG current change (%, negative = inhibition) at 10uM” value was -22.2%.
For the molecule `CC(=O)c1ccc(N2CCN(C(=O)C3(S(=O)(=O)c4ccc(Cl)cc4)CC3)CC2)cc1`, the “hERG current change (%, negative = inhibition) at 10uM” value is on record as -51.8%.
With `Fc1ccccc1N1CCN(c2nc(-c3cccs3)nc3ccccc23)CC1` the figure was 8.57%; with `COc1cccc(N2CC(NC(=O)c3cccc4ccccc34)CC2=O)c1` (stereo not drawn), -6.44%; with `Cc1ccc(C(=O)COC(=O)c2cc(Cl)ccc2O)cc1[N+](=O)[O-]`, 10.4%.
For `O=C(NCc1ccccc1)c1cccn(Cc2ccccc2)c1=O` the value was -29.3%.
With `CC(CNC(=O)c1ccc(N)cc1)NC(=O)c1ccc(N)cc1` (stereo not drawn) the figure was 9.03%.
Turning to `CC1CCN(C(C)C(=O)Nc2ccc(S(=O)(=O)N3CCCC3)cc2)CC1` (stereo not drawn), the “hERG current change (%, negative = inhibition) at 10uM” value is -6.3%.
With `CCN(CC)CCNC(=O)c1cn(CC)c2ccc(S(=O)(=O)N(C)C3CCCCC3)cc2c1=O` the figure was -67.2%; with `Cl.O=C(OCCN1CCOCC1)c1cccs1`, 6.58%.
Turning to `Cc1ccc(Cl)c(OCC(=O)Nc2ccccc2N2CCCCC2)c1`, the “hERG current change (%, negative = inhibition) at 10uM” value was 5.15%.
With `CCOC(=O)C(CCCCCOc1ccc([N+](=O)[O-])cc1)C(=O)OCC` the figure was -50.4%; with `COc1cccc(N2CCN(CC(=O)Nc3ccc(SC(F)F)cc3)CC2)c1`, -65.5%; with `CCN(CC)CCCNC(=O)c1cn(C)c2ccc(S(=O)(=O)N(C)C)cc2c1=O`, 3.07%.
With `Cc1ccsc1C(=O)c1sccc1C` the figure was -3.08%; with `CCN(Cc1ccccc1)S(=O)(=O)c1ccc(C(=O)N(CCCN(C)C)c2nc3cc(C)cc(C)c3s2)cc1.Cl`, -4.15%.
For `O=C(CCN1C(=O)c2ccccc2C1=O)NCc1ccc(Cl)cc1` the value was -16.9%; for `Cc1ncc(CN2CCCC(C(=O)c3cccc(Cl)c3)C2)s1` (stereo not drawn), -13.6%.
Consider `CCOC(=O)C1=CN(CC2CCCO2)C=C(C(=O)OCC)C1c1ccccc1C(F)(F)F` (stereo not drawn), for which the “hERG current change (%, negative = inhibition) at 10uM” value is -64.7%.
As for `COCCCNC(=O)CCn1nc(-c2ccc(Cl)cc2)ccc1=O`, the “hERG current change (%, negative = inhibition) at 10uM” value was -27.9%.
In the case of `COCCN1CCN(C(=O)C2CCC(=O)N(CCc3ccccc3)C2)CC1` (stereo not drawn), the “hERG current change (%, negative = inhibition) at 10uM” value is 5.79%.
`CCC(=O)c1ccc(OCC(O)CNC2CCCC2)cc1` (stereo not drawn): the “hERG current change (%, negative = inhibition) at 10uM” value was 2.52%.
`Nc1nc(Cl)cc(Oc2ccc(Cl)cc2)n1`: the “hERG current change (%, negative = inhibition) at 10uM” value is recorded as 9.29%.
